Assay results published in PubChem BioAssay (NCI).
About 83,000 compounds went through this panel and 20% of them were active in at least one assay; those are over-represented in the sample as a whole.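 Negative percent growth values reflect cell death: -40 means 40% of the cells present at the start died, and -100 means all died.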 Values without a mark were called inactive. The source made the active and inactive calls. Rule for the calls: active = growth percent below 10; inactive = the rest.

Tested on: CCRF-CEM leukemia
Test: NCI-60 one-dose screen, 48 h (100 = growth as untreated, 0 = no growth, -100 = all killed)
Details: 10 µM unless noted

Structure (SMILES)	growth
CCOC(=O)c1cnn(-c2nc(-c3ccc(F)cc3)c(C#N)c(N3CCOCC3)n2)c1N	92.8%
Cc1c(O)c(=O)ccn1-c1nc2ccccc2s1	82.7%
Nc1ccc(C2=NN(C(=O)c3cc(-c4ccc(Cl)cc4)nc4ccccc34)C(c3ccc(Cl)cc3)C2)cc1 (configuration not stated)	17.8%
COc1ccc2nc(-c3ccc(OC)c(OC)c3)cc(-c3nnc(SCC(=O)Nc4ccc(C(C)=O)cc4)o3)c2c1	94.8%
CNCc1cccc2c1OCCOCCOCCN(CCN1CCOCC1)S(=O)(=O)c1ccc(cc1)-c1cnc(N)c(n1)C(=O)N2	18%
COc1cc(C2=NN(C(C)=O)C(c3cccc(Nc4ccnc5cc(C(F)(F)F)ccc45)c3)C2)cc(OC)c1OC (configuration not stated)	44%
CC(C)CSc1nc(Nc2ccccc2)c(C#N)c(-c2ccc(F)cc2)n1	31.1%
CNc1cccc2c1C(=O)c1cccc(N)c1C2=O	20.5%
NC(=O)c1ccc(C2C3=C(CCCC3=O)OC3=C2C(=O)c2ccccc2C3=O)cc1 (configuration not stated)	15%
C=CCn1c(SCC(=O)Nc2ccc(C(=O)/C=C/c3ccc(Cl)cc3)cc2)nnc1-c1cc(OC)c(OC)c(OC)c1	84.6%
C=C1C(=O)O[C@H]2[C@H]1CC/C(C=Nc1c(N)cc(F)cc1Br)=C\CC[C@@]1(C)O[C@@H]21	7.71% (active)
COc1cc(-c2csc(NC(=O)Nc3ccc(Cl)cc3)n2)cc(OC)c1OC	6.31% (active)
COc1ccc(C(=O)c2cc(OC)c(C)c(OC)c2)cc1OC(=O)CCl	11.9%
Nc1c(C(=O)Nc2cccc3ccccc23)sc2nc3c(cc12)COCC3	23.6%
CN(C)C(CNc1oc(-c2cccc3ccccc23)nc1C#N)c1ccco1 (configuration not stated)	79.5%
Cc1cnc(-c2ccc(-c3ccc(NC(=O)Nc4c(F)cc(F)cc4F)cc3F)c3c2C(=O)NC3)[nH]1	23.9%
COc1ccc(-c2cc(C(=O)N3N=C(c4ccc(N)cc4)CC3c3ccc(OC)cc3)c3cc(OC)ccc3n2)cc1 (configuration not stated)	63.3%
COc1cc([C@H](C)c2ccc3ccccc3c2)cc(OC)c1OC	16%
O=c1nc(-c2ccccc2)c2cc(-c3ccc(N4CCCC4)nc3)ccc2[nH]1	54.5%

Structure (SMILES)	growth
Cc1cccc2nc3c(n12)C(=O)C(=O)c1ccccc1-3	91.9%
CC(=O)Nc1c(C(=O)Nc2ccccc2)sc2nc3c(cc12)C(OC(C)=O)CCC3 (configuration not stated)	94.6%
CCN1CCN(c2ccc(NC(=O)Nc3nc4ccc(-c5ccccc5OC)cc4s3)cc2)CC1	-17.3% (active)
Cc1cc(Cl)cc(CN(Cc2ccccc2)Cc2c(O)ccc3ccccc23)c1O	99.2%
COC1=CC=CC2(OC)C3(O)CCCc4cccc(c43)N3C(=O)COC132 (configuration not stated)	94.8%
C=C1C(=O)O[C@H]2[C@H]1CC/C(COC(=O)N1CCC[C@H]1C(=O)Nc1ccc(OC)c(C(N)=O)c1O)=C\CC[C@@]1(C)O[C@@H]21	-12.6% (active)
Cc1cc(C)nc(NS(=O)(=O)c2ccc(Nc3ccc4c5c(n(CCCN(C)C)c(=O)c4c3)-c3ccccc3C5=O)cc2)n1	42.2%
COc1cc(NC(=O)c2cc(O)c(C/C=C(\C)CCC=C(C)C)c(O)c2)cc2c1O[C@]1(C)CC[C@@H](O)C(C)(C)[C@H]1C2	6.24% (active)
CCCCCCN1C(=O)CN=C1Nc1ccc2cc3ccc(NC4=NCC(=O)N4CCCCCC)cc3nc2c1	12%
Nc1ccc(C2=NN(C(=O)c3cc(-c4ccc(Cl)cc4)nc4ccccc34)C(c3ccccc3)C2)cc1 (configuration not stated)	24.1%
CN(CCC#N)C(=O)Nc1ccccc1	111%
C=C(C)[C@@H]1CC[C@]2(C(=O)OCCCC[P+](c3ccccc3)(c3ccccc3)c3ccccc3)CC[C@]3(C)[C@H](CC[C@@H]4[C@@]5(C)CC[C@H](OC(=O)C(Cl)Cl)C(C)(C)[C@@H]5CC[C@]43C)[C@@H]12	0.798% (active)
CSc1cccc(NC(=O)Nc2nc3c(C)cccc3s2)c1	106%
O=C(O)c1cn(C2CC2)c2cc(N3CCN(Cc4nnc(Nc5ccccc5)o4)CC3)c(F)cc2c1=O	92%
O=C1CS/C(=N/c2nnc(-c3ccc(O)cc3)s2)N1	97%
COc1ccc2c(c1)C1(C(=O)N2)C(C#N)=C(c2ccccc2)Nc2c1c(-c1ccccc1)nn2-c1ccccc1 (configuration not stated)	16.6%
CCN1CCC[C@H]1c1cc(O)c2c(c1OC)C[C@H]1C[C@H]3[C@H](N)C(=O)C(C(N)=O)=C(O)[C@@]3(O)C(=O)C1=C2O	1.43% (active)
O=C(/C(=C/c1ccc([N+](=O)[O-])cc1)SCc1ccccc1)c1ccc(Cl)cc1	9.82% (active)
